Test results as given in PubChem BioAssay (NCATS).
Results filed as inconclusive are left out. The source made the active and inactive calls. The call rests on the fitted dose curve; in most records, active means well fitted curve in the direction sought with a large enough effect; inconclusive means small, poorly fitted or top-dose-only effect, or another doubt; inactive means no such curve, though single readings can be large; an effect the other way counts as inactive or inconclusive.

How the values were obtained:
[1] = Cell Viability - LYMP2-003 (AID 965);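 further: cells exposed to compounds for 24 h before reading; nearly all actives have a fitted effect of over 50% in size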
Procedure, shortened: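 Human lymphoblastoid LYMP2-003 cells, 2500/well, exposed to compounds for 24 h at 37 C in complete medium. Viability read as intracellular ATP by CellTiter-Glo luminescence; AC50 from Hill-equation fits of qHTS concentration-response data.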

[2] = Cell Viability - LYMP2-004 (AID 966); further: nearly all actives have a fitted effect of over 65% in size
Procedure, shortened: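 Human lymphoblastoid cells (2500/well) in complete medium were treated with compounds for 24 hr at 37 C, then intracellular ATP was measured by CellTiter-Glo luminescence. AC50 values came from Hill-equation fits of concentration-response data.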

[3] = Cell Viability - LYMP2-009 (AID 968); further: series mostly up to about 92 µM; nearly all actives have a fitted effect of over 55% in size
[4] = Cell Viability - LYMP2-011 (AID 969); further: nearly all actives have a fitted effect of over 60% in size
Procedure, shortened: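 Human lymphoblastoid cells (2500/well) were plated in complete medium, preincubated 5 hr at 37 C, then exposed to compounds for 24 hr at 37 C. Intracellular ATP was read by CellTiter-Glo luminescence, and AC50 came from Hill-equation concentration-response fits.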

[5] = Cell Viability - LYMP2-013 (AID 970); further: series mostly up to about 92 µM; nearly all actives have a fitted effect of over 55% in size
Procedure, shortened: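 Human lymphoblastoid cells, 2500/well, were preincubated 5 hr at 37 C, then treated with compounds for 24 hr at 37 C in complete medium. Intracellular ATP was read by CellTiter-Glo luminescence; AC50 from Hill-equation fits of concentration-response data.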

[6] = Cell Viability - LYMP2-015 (AID 971); further: nearly all actives have a fitted effect of over 55% in size
Procedure, shortened: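 Human lymphoblastoid cells (2500/well) in complete medium were preincubated 5 hr at 37 C, then compound-treated 24 hr at 37 C. Intracellular ATP was read by CellTiter-Glo luminescence after 30 min at room temperature; AC50 came from Hill-equation concentration-response fits.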

[7] = Cell Viability - LYMP2-017 (AID 972); further: series mostly up to about 92 µM; nearly all actives have a fitted effect of over 55% in size
Procedure, shortened: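 Human lymphoblastoid cells (2500/well) were seeded in complete medium, held 5 hr at 37 C, then exposed to compounds for 24 hr at 37 C. Intracellular ATP was read by CellTiter-Glo luminescence after 30 min at room temperature, with AC50 values from Hill-equation fits.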

[8] = Cell Viability - LYMP2-023 (AID 975)
From the text: NIH Chemical Genomics Center [NCGC]
NIH Molecular Libraries Screening Centers Network [MLSCN]
National Institutes of Environmental Health Sciences [NIEHS]
National Toxicology Program [NTP]
We have developed a 1536-well cell-based assay for quantitative high throughput screening (qHTS) against a number of cell lines to determine in vitro cytotoxicity of small molecules. This particular assay uses a human lymphoblastoid cell line (LYMP2-023) purchased from Coriell Institute for Medical Research.
NCGC Assay Protocol Summary:
The CellTiter-Glo luminescent cell viability assay (Promega) is a homogeneous method to measure the number of viable cells in culture. The end point readout of this assay is based on quantitation of intracellular ATP, an indicator of metabolic activity, using the luciferase reaction. […]
Using the CellTiter-Glo luminescent cell viability assay, the amount of cellular ATP was measured in the lymphoblastoid cell line with complete culture medium following compound treatment for 24 hours. […] Library compounds were measured for their ability to cause acute toxicity in the cell line, as reflected by a decrease in intracellular ATP levels, in a concentration-dependent manner. […] AC50 values were determined from concentration-response data modeled with the standard Hill equation. […]
8. Detection; Luminescence; Viewlux plate reader […]

[9] = Cell Viability - LYMP2-025 (AID 976); further: series mostly up to about 92 µM
Procedure, shortened: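 Human lymphoblastoid LYMP2-025 cells (2500/well) were pre-incubated 5 hr at 37 C, then treated with compounds for 24 hr at 37 C in complete medium. Viability was read as intracellular ATP by CellTiter-Glo luminescence; AC50 from Hill fits.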

[10] = Cell Viability - LYMP2-002 (AID 977);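 further: series mostly up to about 92 µM; compound exposure lasted 24 h at 37 °C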
Procedure, shortened: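 Human lymphoblastoid LYMP2-002 cells, 2500 per well, exposed to compounds for 24 h at 37 C in complete medium; viability read as intracellular ATP by CellTiter-Glo luminescence, AC50 from Hill fits.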

Measured: outcome

C[C@@H]1C[C@H]2[C@@H]3CCC4=CC(=O)C=C[C@]4(C)[C@@]3(F)[C@@H](O)C[C@]2(C)[C@@]1(O)C(=O)CO
inactive: all assays above
